# Reference: PubChem BioAssay (EPA / NIEHS)
# Several values for one entry are separate records, joined by “and”; a condition that tells them apart may be missing. Equal values may be shown once. Some compounds were tested as several samples or in several runs, with calls that do not always agree. Activity calls are given as the source filed them. The calls were made as follows: active = hit-call score of the fitted dose curve at least 0.9, where 1 is the maximum; inactive = score below 0.9.
# Experiment: ATG_TAL_CIS: Attagene CIS-FACTORIAL HepG2 Assay for human TAL Basal Promoter (AID 2282966);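 also: background control endpoint measuring basal TAL promoter reporter mRNA not a specific factor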
# Conditions: HepG2 Attagene cis-factorial TAL promoter reporter; actives raise or lower the signal
# Outline: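 In this cell-based multiplex, HepG2 liver cells bearing cis-promoter reporter constructs are dosed for 24 hours. Total RNA is reverse-transcribed and amplified, labelled fragments are sized by capillary electrophoresis, and signal changes are fitted bidirectionally versus DMSO.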
Structure (SMILES),outcome,AC50
FC1CC(F)(F)C(F)(F)C1(F)F (stereo not given),inactive,
C=C(C)C(=O)OCC(F)(F)C(F)(F)C(F)(F)F,inactive,
O=C(O)C(F)(F)C(F)(F)C(F)(F)C(F)(F)C(F)(F)C(F)(F)C(F)(F)C(F)(F)Cl,inactive,50 µM (active)
Cc1ccc(S(=O)(=O)NCl)cc1,inactive,
CO[Si](OC)(c1ccccc1)c1ccccc1,inactive,
C=C(C)C(=O)OCCC(F)(F)C(F)(F)C(F)(F)C(F)(F)C(F)(C(F)(F)F)C(F)(F)F,inactive,
CC(C)(C)c1ccc(OC2CCCCC2O)cc1 (stereo not given),inactive,
CC(C)=CCCC(C)CCOC(=O)C(C)C (stereo not given),inactive,
O=S(=O)(OCC(F)F)C(F)(F)F,inactive,
FC(F)(F)C(F)(F)CNCC(F)(F)C(F)(F)F,inactive,
OCC(F)(F)C(F)(F)C(F)(F)C(F)(F)C(F)(F)C(F)F,inactive,
CN(C)Cc1ccccc1O,inactive,
CC(C)OC(=O)c1ccccc1C(=O)OC(C)C,inactive,
O=C(O)C(F)(OC(F)(F)C(F)(OC(F)(F)C(F)(F)C(F)(F)F)C(F)(F)F)C(F)(F)F (stereo not given),inactive,
C(=C(c1ccccc1)c1ccccc1)c1ccccc1,inactive,
OCCCC(F)(F)C(F)(F)C(F)(F)C(F)(F)C(F)(F)C(F)(F)C(F)(F)F,inactive,88.7 µM (active)
c1ccc(-c2ccccc2-c2ccccc2)cc1,inactive,

Structure (SMILES),outcome,AC50
FC(F)(F)C(F)(F)C(F)(F)C(F)(F)CCI,inactive,
O=C(C=Cc1ccccc1)OCC=Cc1ccccc1,inactive,
N=C(N)C(F)(F)C(F)(F)C(F)(F)C(F)(F)C(F)(F)C(F)(F)C(F)(F)F,inactive,
CCCCCCOC(=O)c1ccccc1,inactive,
O=C(O)C(F)(F)C(F)(F)C(F)(F)C(F)(F)C(F)(F)C(F)(F)C(F)(F)C(F)(F)C(F)(F)C(F)(F)C(F)(F)C(F)(F)F,inactive,
CCCCOCCOCCOC(=O)CCCCC(=O)OCCOCCOCCCC,inactive,
CCN(CC)c1ccc2c(C)cc(=O)oc2c1,inactive,
C=CC(=O)OCC(F)(F)C(F)(F)C(F)(F)C(F)(F)COC(=O)C=C,inactive,
CC(Cc1ccc(O)c(O)c1)C(C)Cc1ccc(O)c(O)c1 (stereo not given),,6.72 µM (active)
CCCCCCOC(=O)c1ccccc1O,inactive,
FC(F)(I)C(F)(F)C(F)(F)C(F)(F)I,inactive,
C=CC(F)(F)C(F)(F)C(F)(F)C(F)(F)C(F)(F)C(F)(F)C(F)(F)C(F)(F)F,inactive,
CCC(=O)OCCc1ccccc1,inactive,
OC[C@@H](O)[C@@H](O)[C@H](O)[C@@H](O)CO,inactive,
CCCCCCCOC(=O)c1ccccc1C(=O)OCCCCCCC,inactive,
Nc1cc(Cl)c(N)c(Cl)c1,inactive,
C1COCCN1,inactive,

# Experiment: ATG_TGFb_CIS: Attagene CIS-FACTORIAL HepG2 Assay for human Transforming Growth Factor (TGF) (AID 2282967)
# Conditions: HepG2 Attagene CIS TGFb reporter, mRNA transcription; actives raise or lower the signal
# Outline: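 Liver HepG2 line, cis-factorial reporter panel, 24 h dosing. Quantitation: RT-PCR products labeled with 6-FAM, cut with HpaI, resolved by capillary electrophoresis; DMSO-referenced bidirectional analysis.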
Structure (SMILES),outcome,AC50
FC1CC(F)(F)C(F)(F)C1(F)F (stereo not given),inactive,
C=C(C)C(=O)OCC(F)(F)C(F)(F)C(F)(F)F,inactive,
O=C(O)C(F)(F)C(F)(F)C(F)(F)C(F)(F)C(F)(F)C(F)(F)C(F)(F)C(F)(F)Cl,,74.7 µM (active) and 82.8 µM (active)
Cc1ccc(S(=O)(=O)NCl)cc1,inactive,
CO[Si](OC)(c1ccccc1)c1ccccc1,inactive,
C=C(C)C(=O)OCCC(F)(F)C(F)(F)C(F)(F)C(F)(F)C(F)(C(F)(F)F)C(F)(F)F,inactive,
CC(C)(C)c1ccc(OC2CCCCC2O)cc1 (stereo not given),inactive,
CC(C)=CCCC(C)CCOC(=O)C(C)C (stereo not given),inactive,
O=S(=O)(OCC(F)F)C(F)(F)F,inactive,
FC(F)(F)C(F)(F)CNCC(F)(F)C(F)(F)F,inactive,
OCC(F)(F)C(F)(F)C(F)(F)C(F)(F)C(F)(F)C(F)F,inactive,
CN(C)Cc1ccccc1O,inactive,
CC(C)OC(=O)c1ccccc1C(=O)OC(C)C,inactive,
O=C(O)C(F)(OC(F)(F)C(F)(OC(F)(F)C(F)(F)C(F)(F)F)C(F)(F)F)C(F)(F)F (stereo not given),inactive,
C(=C(c1ccccc1)c1ccccc1)c1ccccc1,,100 µM (active)
OCCCC(F)(F)C(F)(F)C(F)(F)C(F)(F)C(F)(F)C(F)(F)C(F)(F)F,inactive,
c1ccc(-c2ccccc2-c2ccccc2)cc1,inactive,

Structure (SMILES),outcome,AC50
FC(F)(F)C(F)(F)C(F)(F)C(F)(F)CCI,inactive,
O=C(C=Cc1ccccc1)OCC=Cc1ccccc1,inactive,
N=C(N)C(F)(F)C(F)(F)C(F)(F)C(F)(F)C(F)(F)C(F)(F)C(F)(F)F,inactive,
CCCCCCOC(=O)c1ccccc1,inactive,
O=C(O)C(F)(F)C(F)(F)C(F)(F)C(F)(F)C(F)(F)C(F)(F)C(F)(F)C(F)(F)C(F)(F)C(F)(F)C(F)(F)C(F)(F)F,,65.5 µM (active)
CCCCOCCOCCOC(=O)CCCCC(=O)OCCOCCOCCCC,inactive,
CCN(CC)c1ccc2c(C)cc(=O)oc2c1,inactive,
C=CC(=O)OCC(F)(F)C(F)(F)C(F)(F)C(F)(F)COC(=O)C=C,inactive,
CC(Cc1ccc(O)c(O)c1)C(C)Cc1ccc(O)c(O)c1 (stereo not given),inactive,
CCCCCCOC(=O)c1ccccc1O,inactive,
FC(F)(I)C(F)(F)C(F)(F)C(F)(F)I,inactive,
C=CC(F)(F)C(F)(F)C(F)(F)C(F)(F)C(F)(F)C(F)(F)C(F)(F)C(F)(F)F,inactive,
CCC(=O)OCCc1ccccc1,inactive,
OC[C@@H](O)[C@@H](O)[C@H](O)[C@@H](O)CO,inactive,
CCCCCCCOC(=O)c1ccccc1C(=O)OCCCCCCC,inactive,
Nc1cc(Cl)c(N)c(Cl)c1,inactive,
C1COCCN1,inactive,
